PubChem BioAssay (NCI)
About 79,000 compounds went through this panel and 15% of them were active in at least one assay; those are over-represented in the sample as a whole. No stated cut-off is given here; in the data, active means growth inhibition above about 70%; inactive means the rest.

Key:
[1] = NCI Yeast Anticancer Drug Screen. Data for the rad50 strain (AID 155);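 further: 0% = growth of vehicle-only cultures of the same strain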; settings: S. cerevisiae rad50 strain growth inhibition; at 50.0 µM; active compounds read high
In short: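 Vehicle-treated cultures provide the reference for the growth inhibition reported for compound-exposed, repair-deficient yeast.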

[2] = NCI Yeast Anticancer Drug Screen. Data for the mec2-1 strain (AID 157); settings: S. cerevisiae mec2-1 strain, at 50.0 µM, active compounds read high
In short: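 Compounds were applied to mec2-1 yeast cells. Their growth was then compared with that of vehicle-treated cultures to give growth inhibition.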

[3] = NCI Yeast Anticancer Drug Screen. Data for the sgs1 mgt1 strain (AID 161);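 further: 0% = growth of cultures given vehicle only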; settings: S. cerevisiae sgs1 mgt1 strain, at 50.0 µM, active compounds read high
In short: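 Yeast cells carrying a defined DNA-repair defect were exposed to test compounds. Growth inhibition was measured relative to vehicle-treated controls.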

[4] = NCI Yeast Anticancer Drug Screen. Data for the cln2 rad14 strain (AID 165);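 further: 0% = growth equal to vehicle treated cultures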; settings: S. cerevisiae cln2 rad14 strain, at 50.0 µM, active compounds read high
In short: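 Strain: cln2 rad14 yeast, altered in cell cycle control and DNA damage repair. Read-out: growth inhibition vs vehicle.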

[5] = NCI Yeast Anticancer Drug Screen. Data for the bub3 strain (AID 167); settings: S. cerevisiae bub3 mutant strain, at 50.0 µM, active compounds read high
In short: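 Mutant yeast screening strain plus compound; vehicle-treated cultures serve as the 0% inhibition reference.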

[6] = NCI Yeast Anticancer Drug Screen. Data for the mlh1 rad18 strain (AID 175); settings: S. cerevisiae mlh1 rad18 strain growth inhibition; at 50.0 µM; active compounds read high
In short: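 A repair-deficient yeast strain is exposed to test compound, and growth is scored relative to vehicle-treated controls.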

Measured: growth inhibition

C[C@]12CC[C@@H]3c4ccc(O)cc4CC[C@H]3[C@@H]1CC[C@@H]2OC(=O)CCc1ccccc1
inactive: [1] 35.1% | [2] 9.8% | [3] 26.3% | [4] 28.5% | [5] -2.4% | [6] 31.1%

Cc1nc(-c2ccccc2)ncc1C(O)CN1CCOCC1 (stereo unspecified)
inactive: [1] 12.8% | [2] 11.2% | [3] 17.4% | [4] 13.7% | [5] -23% | [6] 6.95%

O=CC1(CCc2ccccc2)NC(=O)NC1=O (stereo unspecified)
inactive: [1] 5.3% | [2] 11.2% | [3] 2.55% | [4] -18.9% | [5] -0.4% | [6] 1.25%

CC(=O)NCC(N)=S
inactive: [1] 5.85% | [2] -24.1% | [3] 0.65% | [4] -1.55% | [5] 5.3% | [6] 4%

O=c1c2c(c(=O)c(=O)c1=O)Nc1ccccc1N2
inactive: [1] 22.2% | [2] -6.15% | [3] 11.6% | [4] 34.7% | [5] 10.2% | [6] 15.7%

Cc1ccc(C(=O)C(O)c2ccc(C)cc2)cc1 (stereo unspecified)
inactive: [1] 35.6% | [2] -34.6% | [3] 4.95% | [4] -24.1% | [5] 0.55% | [6] -7.05%

COC(=O)C(CC(=O)[C@H]1CC[C@H]2[C@@H]3CC=C4C[C@@H](OC(C)=O)CC[C@]4(C)[C@H]3CC[C@]12C)OC(C)=O (stereo partly specified)
inactive: [1] 18.7% | [2] -6.2% | [3] 26.7% | [4] 28.9% | [5] -1.75% | [6] 8.7%

CCOC(=O)C(Cc1cn(S(=O)(=O)c2ccc(C)cc2)cn1)P(=O)(OCC)OCC (stereo unspecified)
inactive: [1] -34.5% | [2] -4.45% | [3] -13.4% | [4] 14.2% | [5] -16.7% | [6] -14.3%

CC(C)SC(=O)C[Si](C)(C)C
inactive: [1] -5.8% | [2] 6.95% | [3] -2.9% | [4] -16.1% | [5] 26.7% | [6] -1.65%

COC(=O)c1cc(C(=O)OC)c(C/C(=N/NC(=O)C[N+](C)(C)C)C(=O)Nc2cccc(C(F)(F)F)c2)nc1C/C(=N/NC(=O)C[N+](C)(C)C)C(=O)Nc1cccc(C(F)(F)F)c1
inactive: [1] -14.5% | [2] -1.45% | [3] -11.6% | [4] 17.1% | [5] 11.4% | [6] -2.3%

O=S1(=O)OCCOS(=O)(=O)C1(I)I
inactive: [1] 11.7% | [2] -26.2% | [3] -2.35% | [4] 11.4% | [5] -9.7% | [6] 16.2%

CC1CCOC(c2ccc(C(C)C)cc2)O1 (stereo unspecified)
inactive: [1] 8.4% | [2] -2.4% | [3] 2.9% | [4] -9.9% | [5] 9.45% | [6] -0.15%

O=C(Nc1ccc(Cc2ccc(NC(=O)Nc3nc4ccccc4s3)cc2)cc1)Nc1nc2ccccc2s1
inactive: [1] -5.15% | [2] -17.4% | [3] -2.25% | [4] 19.2% | [5] 21.6% | [6] -4.5%

CSCCC(NC(=O)c1c(Cl)ccc(Cl)c1Cl)C(=O)O (stereo unspecified)
inactive: [1] -8.45% | [2] -0.75% | [3] 18.6% | [4] -18.6% | [5] 0.6% | [6] -16.4%

Cc1cc(-n2nnc(C(=O)O)c2-c2ccccc2)c2ccc(Cl)cc2n1
inactive: [1] -19.1% | [2] -4.35% | [3] -12.1% | [4] -35% | [5] -8.9% | [6] 4.1%

CCOCCOC(=O)C1CCC(=O)N1CN(C(C)=O)c1cc(OC)ccc1OC (stereo unspecified)
inactive: [1] -17.9% | [2] -3.6% | [3] -30.9% | [4] 6.1% | [5] -0.5% | [6] -39.5%

c1ccc2c(c1)-c1ccccc1C2N1CCCC1
inactive: [1] 14.2% | [2] 14.8% | [3] 4.2% | [4] 10.4% | [5] -0.85% | [6] -7.9%

O=C(OCCCl)C1OC(n2cc(F)c(=O)[nH]c2=O)CC1O (stereo unspecified)
inactive: [1] 23.4% | [2] 3.35% | [3] 2.5% | [4] 8.7% | [5] 2.55% | [6] -3.1%

CSc1ncnc2[nH]ncc12
inactive: [1] 4.5% | [2] 20.9% | [3] -30.5% | [4] -20.9% | [5] -0.4% | [6] -62.1%

c1ccc(CCCOCCCc2ccccc2)cc1
inactive: [1] 24.9% | [2] 14.8% | [3] 9.15% | [4] 7.4% | [5] 51.2% | [6] 22.4%

CC1=Nc2ccccc2N2C1=CC1=C(C(=O)c3cc4ccccc4cc3C1=O)C2C (stereo unspecified)
inactive: [1] 16.4% | [2] 6.65% | [3] 5.75% | [4] 24.2% | [5] -5.2% | [6] 24.4%

CC(C(N)=O)N1C(=O)C2C3CCC(O3)C2C1=O (stereo unspecified)
inactive: [1] -7.65% | [2] -6.65% | [3] -16.1% | [4] -44.8% | [5] -1.8% | [6] 3.1%

Nc1nc(NC(=O)C2=NS(=O)(=O)c3cc(S(N)(=O)=O)c(Cl)cc3N2)n[nH]1
inactive: [1] -8.9% | [2] -26.2% | [3] -3.85% | [4] 9.7% | [5] 0.7% | [6] -2.3%

Cc1c(-c2coc(-c3ccc(Cl)cc3)n2)c(=O)n(-c2ccccc2)n1C
inactive: [1] -7.85% | [2] -43.2% | [3] -22.1% | [4] -9.9% | [5] 7.4% | [6] -6.6%

C/C(=N/NC(=O)C1CCCO1)c1ccc(C)cc1 (stereo unspecified)
inactive: [1] 0.95% | [2] -6.5% | [3] -4.75% | [4] -92% | [5] -6.5% | [6] -28.9%

C=C1CCc2occ(C)c2C2C1C1=C(CC(C)C1=O)C1OC12C (stereo unspecified)
inactive: [1] 14.9% | [2] 11.1% | [3] -2.75% | [4] -22.8% | [5] 12.4% | [6] 10.2%

Cc1ccc(C)c(NC(=O)Nc2ccc(Nc3ccccc3)cc2)c1
inactive: [1] -6.3% | [2] 12.8% | [3] 15.8% | [4] -18.4% | [5] 17.1% | [6] 33%

O=[N+]([O-])c1ccc(SC2=NCCCN2C2CCCCC2)c(Cl)c1
inactive: [1] -0.1% | [2] -13.9% | [3] 12.8% | [4] 13.8% | [5] 12.6% | [6] -9%

c1ccc2c(c1)CCc1ccccc1N=N2
inactive: [1] -8.1% | [2] -1.55% | [3] -17.1% | [4] -30.4% | [5] -1.4% | [6] 5.35%

CCOC(=O)CSc1nnc(N)s1
inactive: [1] 21% | [2] 6.55% | [3] -6.15% | [4] 3.15% | [5] -6.75% | [6] -1.5%

Oc1cc(CN2CCOCCOCCOCCOCC2)c(O)cc1CN1CCOCCOCCOCCOCC1
inactive: [1] 7.85% | [2] -11.8% | [3] 8.9% | [4] -49.1% | [5] -8.3% | [6] -14.1%

CC(=O)OCC1OC(Nc2[nH]c(=O)n(C)c(=O)c2-c2csc(N)n2)C(OC(C)=O)C(OC(C)=O)C1OC(C)=O (stereo unspecified)
inactive: [1] -12.8% | [2] -25.6% | [3] -32.9% | [4] 27.4% | [5] -8.9% | [6] -8.6%

Cc1cc(C)c(C)c(C)c1C
inactive: [1] 17.6% | [2] -8.15% | [3] 14.8% | [4] 2.55% | [5] -3.6% | [6] 20.6%

CCCCCC(=O)OCCOCCOC
inactive: [1] 33.7% | [2] -2.9% | [3] 29.6% | [4] 0.25% | [5] 2.25% | [6] 29.3%

N#CC(C(=O)CCC(=O)C(C#N)c1c(Cl)cccc1Cl)c1c(Cl)cccc1Cl (stereo unspecified)
inactive: [1] -18.3% | [2] 7.3% | [3] -12.5% | [4] -41.5% | [5] 6.55% | [6] -11.1%

COc1cc(OC)c(N=Nc2c(N)nc(N)[nH]c2=O)cc1Cl
inactive: [1] 4.95% | [2] 14.6% | [3] 7.5% | [4] -12.1% | [5] 8.3% | [6] -1.4%

Cc1cc(C)c(NC(=O)NC2CCCCC2)cc1C
inactive: [1] 3.95% | [2] -9.3% | [3] 4.15% | [4] -1.6% | [5] 10.2% | [6] 34.9%

Fc1ccc(C(c2ccc(F)cc2)C(F)(F)F)cc1
inactive: [1] 8.65% | [2] -20.3% | [3] 24.9% | [4] 10.8% | [5] 13.7% | [6] 13.4%

Cc1cc(C)c(/C=C/c2c(C)cc(C)cc2C)c(C)c1
inactive: [1] 9.25% | [2] -12.9% | [3] 4.2% | [4] -26.4% | [5] -4.45% | [6] -0.5%

COc1ccc(C(C#N)N(C)C)cc1OC (stereo unspecified)
inactive: [1] -16.9% | [2] -13.6% | [3] 8% | [4] -15.1% | [5] 0.75% | [6] 5.15%

O=C(CCC1CCCC1)Oc1ccccc1C(=O)O
inactive: [1] -1.9% | [2] -9.65% | [3] 7.1% | [4] -42.7% | [5] 9.5% | [6] 3.4%
